This passage reports SARS-CoV-2 infection rate results from the supplement of paper PMC13380429.

Values without a mark were called inactive.

The experiment has as its system Vero E6 infected with SARS-CoV-2. Nature of the experiment: SARS-CoV-2 infection rate relative to infected DMSO; higher = more infection, active = 60 or less. As to conditions: 24 h.
For `COc1ccccc1OCC(O)CNC(C)C` (centres undefined) [moprolol] (10 µM), the SARS-CoV-2 infection rate was 100%.

Take `Oc1ccnc2cc(Cl)ccc12` [chloroxoquinoline] (10 µM): the SARS-CoV-2 infection rate is 99.5%.

On to `Clc1ccccc1C(c1ccccc1)(c1ccccc1)n1cccn1` (10 µM), for which the SARS-CoV-2 infection rate is 100%.

Consider `CN(Cc1ccccc1)C(=O)[C@H](Cc1ccc2ccccc2c1)NC(=O)[C@@H]1CCCN1C(=O)Nc1ccccc1[N+](=O)[O-]` (10 µM), for which the SARS-CoV-2 infection rate is 108%.

For the compound `Clc1cccc(/C=N/N=C/c2cccc(Cl)c2)c1` [3,3'-dichlorobenzaldazine] (10 µM), the SARS-CoV-2 infection rate was 99%.

With `COc1ccc(Cl)cc1[C@]1(F)C(=O)Nc2cc(C(F)(F)F)ccc21` [flindokalner] (10 µM), the SARS-CoV-2 infection rate was 99.5%.

Regarding `O=C(Oc1ccc([N+](=O)[O-])cc1)N1CCN(Cc2cccc(Oc3ccccc3)c2)CC1` (10 µM), the SARS-CoV-2 infection rate is 95.5%.

On to `CC1(C)CN(C(=O)c2ccc(-c3cccc4nc(NC(=O)C5CC5)nn34)cc2)C1` [solcitinib] (10 µM), for which the SARS-CoV-2 infection rate was 110%.

With `CC(C)CN(C[C@@H](OP(=O)(O)O)[C@H](Cc1ccccc1)NC(=O)O[C@H]1CCOC1)S(=O)(=O)c1ccc(N)cc1` [fosamprenavir] (10 µM), the SARS-CoV-2 infection rate is 109%.

Regarding `C[C@H]1C[C@H]2[C@@H]3CCC4=CC(=O)C=C[C@]4(C)[C@H]3C(=O)C[C@]2(C)[C@@]1(O)C(=O)CO` [Betapar (Meprednisone)] (10 µM), the SARS-CoV-2 infection rate was 108%.

For the compound `COc1ccc2c3c1O[C@H]1C[C@@H](O)C=C[C@@]31CCN(C)C2` [galantamine] (10 µM), the SARS-CoV-2 infection rate was 102%.

For `CCN(CC)C(=O)[C@@]1(c2ccccc2)C[C@H]1CN` [milnacipran] (10 µM), the SARS-CoV-2 infection rate is 105%.

As to `NC[C@@](O)(c1ccc(Cl)cc1)c1ccc(-c2cn[nH]c2)cc1` (10 µM), the SARS-CoV-2 infection rate is 108%.

`O=c1cc[nH]c(=O)[nH]1` [uracil] (10 µM): the SARS-CoV-2 infection rate is 108%.

With `Clc1ccc(CCCOCCCN2CCCCC2)cc1` [pitolisant] (10 µM), the SARS-CoV-2 infection rate is 81%.

For the compound `Oc1ccc(OCc2ccccc2)cc1` [monobenzone] (10 µM), the SARS-CoV-2 infection rate is 119%.

As for `CN(C)CCn1cc(S(=O)(=O)c2cccc(F)c2)c2cccnc21` (10 µM), the SARS-CoV-2 infection rate is 109%.

Regarding `CN1c2ccccc2C(NCCCCCCC(=O)O)c2ccc(Cl)cc2S1(=O)=O` (centres undefined) [tianeptine] (10 µM), the SARS-CoV-2 infection rate was 104%.

Take `O=C(O)c1ccc(N2N=C(Cc3ccccc3)/C(=C\c3ccc(-c4ccccc4F)o3)C2=O)cc1` (10 µM): the SARS-CoV-2 infection rate was 115%.

For the compound `C=CCC1(CC(C)C)C(=O)NC(=O)NC1=O` [butalbital] (10 µM), the SARS-CoV-2 infection rate was 117%.

Regarding `CCn1cnc2c(Nc3cccc(Cl)c3)nc(N[C@@H]3CCCC[C@@H]3N)nc21` (0.833333 µM), the SARS-CoV-2 infection rate was 114%.

Take `NC12CC3CC(CC(C3)C1)C2` [amantadine] (10 µM): the SARS-CoV-2 infection rate is 110%.

Turning to `O=C(O)Cn1nnc(-c2cc(N3CCC(Oc4cc(F)ccc4Br)CC3)no2)n1` (10 µM), the SARS-CoV-2 infection rate was 104%.

`Cc1nc2ccccc2c(-c2ccc3c4c(ccnc24)CCO3)c1[C@H](OC(C)(C)C)C(=O)O` (10 µM): the SARS-CoV-2 infection rate is 104%.

For `CN(C)C(=O)c1ccc(S(=O)(=O)c2ccc(NC(=O)[C@@](C)(O)C(F)(F)F)c(Cl)c2)cc1` (10 µM), the SARS-CoV-2 infection rate is 104%.

As for `CCCCCCNC(=O)n1cc(F)c(=O)[nH]c1=O` [carmofur] (0.833333 µM), the SARS-CoV-2 infection rate was 96%.

Regarding `COc1cc2c(cc1OC)C1CC(=O)C(CC(C)C)CN1CC2` (centres undefined) [tetrabenazine] (10 µM), the SARS-CoV-2 infection rate is 102%.

Regarding `Cc1nccc2[nH]c(=O)ccc12` [medorinone] (10 µM), the SARS-CoV-2 infection rate is 96.5%.

Turning to `CC(=O)NC[C@H]1CN(c2ccc(-c3ccc(CNCc4cnn[nH]4)cc3)c(F)c2)C(=O)O1` [radezolid] (10 µM), the SARS-CoV-2 infection rate is 110%.

Regarding `Cc1c(C)c2c(c(C)c1O)CCC(C)(C(=O)O)O2` (centres undefined) [trolox] (0.833333 µM), the SARS-CoV-2 infection rate is 98.5%.

Consider `COc1ccc(-c2cc(=O)c3c(OC)c(OC)c(OC)c(OC)c3o2)cc1OC` [nobiletin] (10 µM), for which the SARS-CoV-2 infection rate was 110%.

Consider `N=C(NCCCCCCNC(=N)NC(=N)Nc1ccc(Cl)cc1)NC(=N)Nc1ccc(Cl)cc1` [chlorhexidine] (0.833333 µM), for which the SARS-CoV-2 infection rate is 58% (active).

Regarding `OCc1ccccc1O` [salicyl-alcohol] (10 µM), the SARS-CoV-2 infection rate was 106%.

With `CN(CCOc1ccc(NS(C)(=O)=O)cc1)CCc1ccc(NS(C)(=O)=O)cc1` [dofetilide] (10 µM), the SARS-CoV-2 infection rate is 112%.

For the compound `CCCC(CCC)C(=O)NCC(N)=O` [valrocemide] (10 µM), the SARS-CoV-2 infection rate is 108%.

Regarding `CCCS(=O)(=O)Nc1ccc(F)c(C(=O)c2c[nH]c3ncc(-c4ccc(Cl)cc4)cc23)c1F` [vemurafenib] (10 µM), the SARS-CoV-2 infection rate is 85.5%.

With `c1cc2c(c(N3CCNCC3)c1)OCCO2` [eltoprazine] (10 µM), the SARS-CoV-2 infection rate is 94.5%.

As for `COc1ccc2c(O[C@@H]3C[C@H]4C(=O)N[C@]5(C(=O)NS(=O)(=O)C6CC6)C[C@H]5/C=C\CCCCN(C)C(=O)[C@@H]4C3)cc(-c3nc(C(C)C)cs3)nc2c1C` [simeprevir] (10 µM), the SARS-CoV-2 infection rate was 88.5%.

Regarding `CCCOc1ccc2[nH]c(NC(=O)OC)nc2c1` [oxibendazole] (10 µM), the SARS-CoV-2 infection rate was 118%.
